# Key:
# [1] = system: RIVA; test: growth inhibition by drug plus 177Lu-lilotomab satetraxetan (1 - RLU/untreated control) (fraction); higher = stronger inhibition; conditions: 177Lu-lilotomab satetraxetan 0.5 ug/ml
# Outline: (§1)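 With or without 18 h pretreatment by a radiolabelled anti-CD37 antibody conjugate (~600 MBq/mg; 0.5 µg/ml RIVA, 1 µg/ml U-2932), RIVA and U-2932 cells were washed and plated at 3,000 cells/well. Pre-printed compound doses were 10/100 nM for RIVA and 10/1,000 nM for U-2932. Growth inhibition uses RealTime-Glo RLU relative to the untreated no-drug wells. The calculation is 1 − RLU/mean of 48 such wells per plate, with reads daily from day 3 after 1 h at 37°C.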
# [2] = system: U-2932; test: growth inhibition by drug alone (1 - RLU/untreated control) (fraction); higher = stronger inhibition; conditions: 177Lu-lilotomab satetraxetan 0 ug/ml
# Outline: as §1
# [3] = system: RIVA; test: as above; conditions: 177Lu-lilotomab satetraxetan 0 ug/ml
# Outline: as §1
# [4] = system: U-2932; test: growth inhibition by drug plus 177Lu-lilotomab satetraxetan (1 - RLU/untreated control) (fraction); higher = stronger inhibition; conditions: 177Lu-lilotomab satetraxetan 1 ug/ml
# Outline: as §1
SMILES,"growth inhibition by drug plus 177Lu-lilotomab satetraxetan ([1]; 100 nM, time (day): 5)","growth inhibition by drug plus 177Lu-lilotomab satetraxetan ([1]; 100 nM, time (day): 6)","growth inhibition by drug alone ([2]; 10 nM, time (day): 3)","growth inhibition by drug alone ([2]; 10 nM, time (day): 4)","growth inhibition by drug alone ([2]; 10 nM, time (day): 5)","growth inhibition by drug alone ([2]; 10 nM, time (day): 6)","growth inhibition by drug alone ([2]; 1000 nM, time (day): 3)","growth inhibition by drug alone ([2]; 1000 nM, time (day): 4)","growth inhibition by drug alone ([2]; 1000 nM, time (day): 5)","growth inhibition by drug alone ([2]; 1000 nM, time (day): 6)","growth inhibition by drug alone ([3]; 10 nM, time (day): 3)","growth inhibition by drug alone ([3]; 10 nM, time (day): 4)","growth inhibition by drug alone ([3]; 10 nM, time (day): 5)","growth inhibition by drug alone ([3]; 10 nM, time (day): 6)","growth inhibition by drug alone ([3]; 100 nM, time (day): 3)","growth inhibition by drug alone ([3]; 100 nM, time (day): 4)","growth inhibition by drug alone ([3]; 100 nM, time (day): 5)","growth inhibition by drug alone ([3]; 100 nM, time (day): 6)","growth inhibition by drug plus 177Lu-lilotomab satetraxetan ([4]; 10 nM, time (day): 3)","growth inhibition by drug plus 177Lu-lilotomab satetraxetan ([4]; 10 nM, time (day): 4)","growth inhibition by drug plus 177Lu-lilotomab satetraxetan ([4]; 10 nM, time (day): 5)","growth inhibition by drug plus 177Lu-lilotomab satetraxetan ([4]; 10 nM, time (day): 6)","growth inhibition by drug plus 177Lu-lilotomab satetraxetan ([4]; 1000 nM, time (day): 3)","growth inhibition by drug plus 177Lu-lilotomab satetraxetan ([4]; 1000 nM, time (day): 4)","growth inhibition by drug plus 177Lu-lilotomab satetraxetan ([4]; 1000 nM, time (day): 5)","growth inhibition by drug plus 177Lu-lilotomab satetraxetan ([4]; 1000 nM, time (day): 6)","growth inhibition by drug plus 177Lu-lilotomab satetraxetan ([1]; 10 nM, time (day): 3)","growth inhibition by drug plus 177Lu-lilotomab satetraxetan ([1]; 10 nM, time (day): 4)","growth inhibition by drug plus 177Lu-lilotomab satetraxetan ([1]; 10 nM, time (day): 5)","growth inhibition by drug plus 177Lu-lilotomab satetraxetan ([1]; 10 nM, time (day): 6)","growth inhibition by drug plus 177Lu-lilotomab satetraxetan ([1]; 100 nM, time (day): 3)","growth inhibition by drug plus 177Lu-lilotomab satetraxetan ([1]; 100 nM, time (day): 4)"
COc1cc2c(NC3CCN(C)CC3)nc(N3CCCN(C)CC3)nc2cc1OCCCN(C)C,0.453,0.469,–,–,–,–,–,–,–,–,–,–,–,–,–,–,–,–,–,–,–,–,–,–,–,–,–,–,–,–,–,–
O=C(CCCCCCC(=O)Nc1ccccc1)NO [Vorinostat (SAHA)],0.586,0.591,-0.0182,-0.0297,-0.0883,-0.201,0.818,0.762,0.691,0.615,-0.119,-0.189,-0.294,-0.432,-0.132,-0.192,-0.199,-0.285,-0.0269,0.0202,0.0234,0.0225,0.849,0.817,0.786,0.742,0.465,0.518,0.537,0.553,0.523,0.578
CO[C@H]1C[C@@H]2CC[C@@H](C)[C@@](O)(O2)C(=O)C(=O)N2CCCC[C@H]2C(=O)O[C@H]([C@H](C)C[C@@H]2CC[C@@H](OCCO)[C@H](OC)C2)CC(=O)[C@H](C)/C=C(\C)[C@@H](O)[C@@H](OC)C(=O)[C@H](C)C[C@H](C)/C=C/C=C/C=C/1C [Everolimus (RAD001)],0.876,0.873,0.744,0.686,0.591,0.52,0.743,0.728,0.667,0.605,0.776,0.768,0.744,0.653,0.811,0.826,0.827,0.801,0.69,0.625,0.558,0.538,0.719,0.729,0.706,0.702,0.821,0.838,0.833,0.788,0.833,0.865
Oc1ccc(Nc2nc(-c3ccc(Cl)cc3)cs2)cc1,0.304,0.293,0.0714,0.0415,-0.0308,-0.079,0.00763,0.0746,-0.00976,-0.13,-0.021,-0.0647,-0.176,-0.522,-0.28,-0.263,-0.403,-0.57,-0.0159,0.00418,0.0159,-0.00943,0.0757,0.243,0.237,0.277,0.383,0.501,0.516,0.539,0.158,0.298
O=C(CCCCCCC(=O)Nc1cccnc1)NO [Pyroxamide],0.511,0.509,-0.0932,-0.0929,-0.129,-0.234,0.82,0.79,0.759,0.717,-0.263,-0.352,-0.468,-0.514,-0.333,-0.305,-0.265,-0.306,-0.106,-0.0647,-0.00568,0.0937,0.6,0.542,0.472,0.474,0.358,0.433,0.464,0.49,0.454,0.507
C=CC(=O)N1CCC[C@@H](n2nc(-c3ccc(Oc4ccccc4)cc3)c3c(N)ncnc32)C1,0.919,0.934,0.341,0.519,0.583,0.634,0.502,0.623,0.729,0.832,0.676,0.716,0.705,0.642,0.897,0.908,0.915,0.923,0.46,0.56,0.568,0.6,0.639,0.723,0.791,0.845,0.764,0.828,0.848,0.853,0.872,0.9
CS(=O)(=O)N1CCN(Cc2cc3nc(-c4cccc5[nH]ncc45)nc(N4CCOCC4)c3s2)CC1,0.486,0.45,-0.0712,-0.0515,-0.0456,0.0469,0.69,0.786,0.802,0.82,-0.0821,-0.12,-0.138,-0.212,0.604,0.409,0.327,0.221,-0.0212,-0.0112,0.0169,0.184,0.81,0.875,0.897,0.913,0.351,0.467,0.488,0.493,0.532,0.5
